# Most compounds without a hit are left out; they make up all but 21% or so of the library.
# CHX counter: counter-screen hit for Shiga toxin inhibitors, cycloheximide; max response, %; 300,000 compounds, 12% hits; cell reporter, cycloheximide protein synthesis inhibition counterscreen; in the data active means max response mostly above about 13%, no sharp cut-off; inactive means mostly below about 14%; further: read at 38.3 µM for the half of the compounds with a filed dose; 0% is about no effect
# Shiga inhibitor: Shiga toxin inhibition; inhibition, % at 38.7 µM; AID 2315; 290,000 compounds, 9.2% hits; Vero cells, Shiga toxin protein synthesis inhibition reporter; in the data active means inhibition mostly above about 28%, no sharp cut-off; inactive means mostly below about 43%; further: 0% is about no effect
# Pf growth 48h: P. falciparum growth inhibition at 48 hours (one generation); P. falciparum luciferase growth in erythrocytes, 48 h; Potency, µM (top dose mostly 28.7 µM), for the others: top-dose activity change, negative = inhibition, actives largely listed as inhibitors; 310,000 compounds, 5.9% hits; AID 504832; further: potency means the concentration at half of the fitted maximal effect; on the % scale 0 is the no-effect control and ±100 the full control effect
#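 Parasite viability was followed by luminescence of a genomically integrated firefly luciferase. Cultures held 0.1% parasitemia at 2% hematocrit (final), incubated under 5% CO2 at 37 C.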
# Pf growth 96h: inhibits malaria parasite growth, 96 h; Potency, µM (series often up to 28.7 µM), for inactives: at the highest dose activity change, negative = inhibition, actives largely listed as inhibitors; P. falciparum luciferase reporter growth, 96 h; 320,000 compounds, 6.9% hits; further: potency means the concentration at half of the fitted maximal effect; on the % scale 0 is the no-effect control and ±100 the full control effect
#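 Plates of compound plus infected erythrocytes (2% hematocrit, 0.05% parasitemia final) incubate 96 hours, 37 C, 5% CO2. Detection reagent added; reduced luminescence from the parasites' luciferase reporter flags inhibition.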
# * marks the source's active call; other numbers are inactive results; i = inactive; ? = inconclusive; nt = no result shown; [ ] = another dose, or the depositor's remark. Unless noted, the call rests on the fitted dose curve; in most records, active means well fitted inhibition curve with a large enough effect; inconclusive means small, poorly fitted or top-dose-only effect, or another doubt; inactive means no such curve, though single readings can be large or run the other way.
SMILES,CHX counter,Shiga inhibitor,Pf growth 48h,Pf growth 96h
COc1cccc(CN(C)C(=O)c2[nH]c(C)c(C(C)=O)c2C)c1OC,-2,2,12µM*,7.4µM*
COc1ccccc1NC(=O)c1ccc(NC(=O)CN2CCCC2)cc1,9,-1,1%,11%
CCCOc1ccc(C(=O)NC2CCSc3ccccc32)cc1 (stereo unspecified),16,26,?,-16%
N/C(=N\OC(=O)c1ccccc1Cl)c1cccnc1,38*,61*,61%,29%
Cc1ccc2sc(NC(=O)C3CC3)nc2c1C,36*,63*,39%,49%
CC(C)(C)c1cc(NCc2ccccn2)n2ncc(-c3ccccc3)c2n1,51*,97*,?,?
Cc1ccc(NC(=O)C(C)SCC(=O)Nc2ccc(F)cc2)cc1S(=O)(=O)N1CCOCC1 (stereo unspecified),nt,nt,?,-19%
CCC12C(=O)C(CC)(C(c3ccccc3)=C1c1ccccc1)[C@@H]1C(=O)N(c3ccccc3)C(=O)C12 (stereo partly specified),-1,-6,2.1µM*,?
CC(C)c1nc(CNC(=O)C2CCC(=O)N(CCc3cccc(F)c3)C2)cs1 (stereo unspecified),-3,-9,7%,9%
CCNC(=O)NCCNC(=O)c1cc(OCC(F)(F)F)ccc1OCC(F)(F)F,3,10,2.9µM*,207%
O=C(OCC(=O)N1CCN(C(=O)c2ccco2)CC1)C1=COCCO1,-4,-12,15%,2%[5.75 µM]
CCN(Cc1ccccc1)C(c1ccc(C)cc1)c1nnnn1C(C)(C)CC (stereo unspecified),1,-13,13µM*,137%
CCOC(=O)CC(NC(=O)c1cccc2c1C(=O)N(Cc1cccnc1)C2)c1ccc(OC(C)C)cc1 (stereo unspecified),-4,-10,9.3µM*,?
CCCC[n+]1c(C)sc2cc(OC)ccc21,1,-7,-1%,24%
CSCc1c(C(=O)NC2CCCc3ccccc32)oc2ccccc12 (stereo unspecified),-2,16,1%,6%[5.75 µM]
Cc1cc2nn(-c3ccc(Cl)cc3)nc2cc1N,50*,113*,95%,431%
Cc1nc(-c2ccccc2)sc1-c1n[nH]c(=S)n1C,3,19,32%,?
COc1ccc(N=Cc2c(O)c3ccccc3n2C(C)=O)cc1,14*,52,?,?
Cc1ccc2c(COC(=O)c3n[nH]c4ccccc34)cc(=O)oc2c1,32*,78*,80%,-9%
CCOc1ccc(NC(=O)CNC(=O)c2nn(-c3ccc(OC)cc3)c(=O)c3ccccc23)cc1,-2,3,9.3µM*,-10%
O=C(NCCN1CCOCC1)c1cc(-c2ccc(F)cc2)on1,15,5,29%,0.29µM*
COc1ccc(NC(=O)CN2CCC(NC(=O)C3CCCCC3)CC2)c([N+](=O)[O-])c1,-2,-34,4%,?
O=C(Nc1ccccc1C(=O)N/N=C/c1ccco1)c1ccc(Cl)cc1,19*,76*,-90%,?
CCOC(=O)N1CCN(CC(O)COc2ccccc2C(C)C)CC1 (stereo unspecified),-9,-8,?,?
Cc1ccccc1NC(=O)c1ccc([N+](=O)[O-])o1,30*,45*,10µM*,3.7µM*
SMILES,CHX counter,Shiga inhibitor,Pf growth 48h,Pf growth 96h
CCCCCN(C(=O)CCC(=O)OCC(=O)c1c(C)cc(C)cc1C)c1c(N)n(CCCC)c(=O)[nH]c1=O,nt,nt,?,1%
Cc1nc(N2CCN(c3ccc(Cl)cc3)CC2)[nH]c(=O)c1C,-3,-13,?,?
CCOc1cccc(N2CCN(CCNC(=O)Nc3ccc(C)cc3)CC2)c1C,-2,-2,?,-7%
Cc1cccc(NC(=O)COc2ccc(-c3nn(C)c(=O)c4ccccc34)cc2)c1,1,-13,?,50%
COCCNC(=O)Cn1cc(C(=O)c2ccco2)c2ccccc21,-4,36,-6%,-11%[1.15 µM]
Cc1ccc(-n2cc(CNCCc3cscn3)c(-c3ccc(F)cc3)n2)cc1,10,29,?,7%
O=c1c(O)c(-c2ccc3c(c2)OCO3)oc2ccccc12,34*,22,?,?
COc1ccc(/C(C)=N/NC(=O)c2nnn(-c3nonc3N)c2-c2ccccc2)cc1,-2,-6,6%,62%
Cn1c(C(C)(O)C(O)c2ccccc2)nc2ccccc21 (stereo unspecified),8,10,-3%,29%
O=C(Nc1cccnc1)c1ccc(-c2cc(Cl)ccc2Cl)o1,22*,49,?,12%
COc1ccc2c(c1)C(=O)CCC2c1ccccc1 (stereo unspecified),1,-7,-9%,5.2µM*
CC(C)c1ccc2oc(-c3ccc(NC(=O)c4ncn[nH]4)cc3)nc2c1,49*,86*,?,1.7µM*
COc1cc(OC)cc(C(=O)OCC(=O)NC2CCCCCC2)c1,nt,nt,8%,5%

# Screening results as filed in PubChem BioAssay.
